# Results from publication PMC5540273 (PLoS ONE, 2017).
# Tested on: ANKK1
# Details: concentration: 1 μM,replicates: in singlicate; n = 1
# 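Further: KINOMEscan kinase panel screen.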
row,Structure (SMILES),%Inh
1,OCCn1cc(-c2cnc3nnn(Cc4ccc5ncccc5c4)c3n2)cn1,0%
2,CCN1CCN(CCCC(=O)Nc2n[nH]c3nc(-c4ccc(O)cc4)c(Br)cc23)CC1 [SB-731579],0%
3,C[C@@H]1CNc2c(sc3ccc4nc(-c5ccncc5)ccc4c23)C(=O)N1,0%
4,COc1cccc(CNC(=O)NC2CCN(c3ccnc(Nc4cc(OC)c(OC)c(OC)c4)n3)C2)c1 (centres unmarked) [GSK1379765],42%
5,CCn1c(-c2nonc2N)nc2cncc(CNC3CCNCC3)c21.Cl [SB-747651],22%
6,O=C(NCC1CC1)c1ccc(-c2cc(C(=O)NC3CC3)ccc2F)cc1 [GW810445],0%
7,COc1cccc(OC)c1C(=O)Nc1cccc(-c2nn3ccccc3c2-c2ccnc(Nc3cccc(F)c3)n2)c1 [GSK361065],93.2%
8,Cn1cc(-c2cccc3c(N)c(C(N)=O)nnc23)cn1,19%
9,CC(C)S(=O)(=O)N1CCN(Cc2ccc3c(c2)nc(NC(=O)c2ccsc2)n3C[C@H](O)c2ccccc2)CC1 [GW635815],19%
10,Cc1ccc(CC(=O)N2CCc3cc(-c4cn(C)c5ncnc(N)c45)ccc32)cc1 [GSK2634758],23%
11,CCn1c(-c2nonc2N)nc2cncc(Br)c21 [SB-738004],1%
12,O=C(Nc1ccccc1)c1cccc(Oc2ccc3nccn3n2)c1,2%
13,COC(=O)Nc1nc2cc(Oc3ccc(NC(=O)Nc4cc(C(F)(F)F)ccc4Cl)cc3)ccc2[nH]1.Cl [GW697465],0%
14,O=C1NCCc2[nH]c(-c3ccncc3)cc21,10%
15,CNC(=O)c1ccccc1Nc1nc(Nc2cccc(CS(C)(=O)=O)c2)ncc1C.O=CO [GSK1520489],39%
16,O=C(Nc1cccc(Oc2ccc3nccn3n2)c1)Nc1cccc(C(F)(F)F)c1,0%
17,COc1ccc(Nc2nccc(N3CCC(NC(=O)c4cccc(C#N)c4)C3)n2)cc1 (centres unmarked) [GSK1379730],0%
18,COc1cc2nccc(Nc3ccc(Oc4ccccc4)cc3)c2cc1OC.Cl [GI261656],0%
19,C[C@@H](Oc1cc(-n2cnc3ccc(-c4ccncc4)cc32)sc1C(N)=O)c1ccccc1Cl [GSK483724],17%

row,Structure (SMILES),%Inh
1,CC(=O)Nc1ccc(-c2cc3ncnc(SCC(=O)O)c3s2)cc1,22%
2,NC(=O)c1ccc(-c2cc3ncnc(SCC(=O)O)c3s2)cc1,0%
3,COc1cc(Nc2nccc(N3CCC(NC(=O)c4cccc(C#N)c4)C3)n2)cc(OC)c1OC (centres unmarked) [GSK1379751],24%
4,Cn1ccc2ncnc(Oc3ccc(NC(=O)Nc4cc(C(C)(C)C)on4)c(Cl)c3)c21,10%
5,Cn1ccc2ncnc(Oc3ccc(NC(=O)Nc4cccc(C(F)(F)F)c4)c(F)c3)c21,0%
6,CC(=O)Nc1nc2cnc(Nc3cc(NC(=O)c4cccc(CC(C)(C)C#N)c4)ccc3C)nc2s1,0%
7,c1ccc(Oc2ccc(Nc3ccnc4ccc(-c5ccccn5)cc34)cc2)cc1 [GW407034],0%
8,COC(=O)c1cccc(NC(=O)NC2CCN(c3ccnc(Nc4cc(OC)c(OC)c(OC)c4)n3)C2)c1 (centres unmarked) [GSK1379767],20%
9,Cc1cccc(-c2nc(Nc3ccncc3)c3sccc3n2)n1 [GW869641],12%
10,CC(=O)c1c(-c2ccncc2)[nH]c(-c2ccncc2)c1C [GW493036],3%
11,Cc1nnc(-c2ccc3occ(-c4ccc(S(C)=O)cc4)c3n2)o1 (centres unmarked),0%
12,Cc1ccc2c(-c3ccnc(Nc4ccc(C(F)(F)F)cc4)n3)cnn2n1 [GW819776],0%
13,Cn1ccc2ncnc(Oc3ccc(NC(=O)Nc4cncc(C(F)(F)F)c4)c(Cl)c3)c21,0%
14,Cl.Nc1n[nH]c2cc(-c3ccccn3)ccc12 [GSK2189892],0%
15,C[C@@H](Oc1cc(-n2cnc3cc(-c4cnn(C)c4)ccc32)sc1C(N)=O)c1ccccc1Cl [GSK580432],0%
16,CN1CCN(CCCNc2nccc(-c3c(-c4ccc(F)cc4)nn4cc(C(N)=O)ccc34)n2)CC1 [GW622475],29%
17,O=C(Nc1n[nH]c2cc(-c3ccco3)ccc12)C1CC1 [SB-737447],27%
18,NC(=O)Nc1sc(-c2ccc(F)cc2)cc1C(N)=O [GW789449],86%

# Tested on: T1, ARK5
# T1 construct: gene NUAK1
# Details: concentration: 1 μM,replicates: in singlicate; n = 1
row,Structure (SMILES),%Inh
1,OCCn1cc(-c2cnc3nnn(Cc4ccc5ncccc5c4)c3n2)cn1,0%
2,CCN1CCN(CCCC(=O)Nc2n[nH]c3nc(-c4ccc(O)cc4)c(Br)cc23)CC1 [SB-731579],5%
3,C[C@@H]1CNc2c(sc3ccc4nc(-c5ccncc5)ccc4c23)C(=O)N1,0%
4,COc1cccc(CNC(=O)NC2CCN(c3ccnc(Nc4cc(OC)c(OC)c(OC)c4)n3)C2)c1 (centres unmarked) [GSK1379765],45%
5,CCn1c(-c2nonc2N)nc2cncc(CNC3CCNCC3)c21.Cl [SB-747651],9%
6,O=C(NCC1CC1)c1ccc(-c2cc(C(=O)NC3CC3)ccc2F)cc1 [GW810445],0%
7,COc1cccc(OC)c1C(=O)Nc1cccc(-c2nn3ccccc3c2-c2ccnc(Nc3cccc(F)c3)n2)c1 [GSK361065],0%
8,Cn1cc(-c2cccc3c(N)c(C(N)=O)nnc23)cn1,0%
9,CC(C)S(=O)(=O)N1CCN(Cc2ccc3c(c2)nc(NC(=O)c2ccsc2)n3C[C@H](O)c2ccccc2)CC1 [GW635815],60%
10,Cc1ccc(CC(=O)N2CCc3cc(-c4cn(C)c5ncnc(N)c45)ccc32)cc1 [GSK2634758],37%
11,CCn1c(-c2nonc2N)nc2cncc(Br)c21 [SB-738004],0%
12,O=C(Nc1ccccc1)c1cccc(Oc2ccc3nccn3n2)c1,0%
13,COC(=O)Nc1nc2cc(Oc3ccc(NC(=O)Nc4cc(C(F)(F)F)ccc4Cl)cc3)ccc2[nH]1.Cl [GW697465],0%
14,O=C1NCCc2[nH]c(-c3ccncc3)cc21,0%
15,CNC(=O)c1ccccc1Nc1nc(Nc2cccc(CS(C)(=O)=O)c2)ncc1C.O=CO [GSK1520489],99.1%
16,O=C(Nc1cccc(Oc2ccc3nccn3n2)c1)Nc1cccc(C(F)(F)F)c1,8%
17,COc1ccc(Nc2nccc(N3CCC(NC(=O)c4cccc(C#N)c4)C3)n2)cc1 (centres unmarked) [GSK1379730],0%
18,COc1cc2nccc(Nc3ccc(Oc4ccccc4)cc3)c2cc1OC.Cl [GI261656],7%
19,C[C@@H](Oc1cc(-n2cnc3ccc(-c4ccncc4)cc32)sc1C(N)=O)c1ccccc1Cl [GSK483724],0%

row,Structure (SMILES),%Inh
1,CC(=O)Nc1ccc(-c2cc3ncnc(SCC(=O)O)c3s2)cc1,0%
2,NC(=O)c1ccc(-c2cc3ncnc(SCC(=O)O)c3s2)cc1,0%
3,COc1cc(Nc2nccc(N3CCC(NC(=O)c4cccc(C#N)c4)C3)n2)cc(OC)c1OC (centres unmarked) [GSK1379751],26%
4,Cn1ccc2ncnc(Oc3ccc(NC(=O)Nc4cc(C(C)(C)C)on4)c(Cl)c3)c21,4%
5,Cn1ccc2ncnc(Oc3ccc(NC(=O)Nc4cccc(C(F)(F)F)c4)c(F)c3)c21,5%
6,CC(=O)Nc1nc2cnc(Nc3cc(NC(=O)c4cccc(CC(C)(C)C#N)c4)ccc3C)nc2s1,7%
7,c1ccc(Oc2ccc(Nc3ccnc4ccc(-c5ccccn5)cc34)cc2)cc1 [GW407034],26%
8,COC(=O)c1cccc(NC(=O)NC2CCN(c3ccnc(Nc4cc(OC)c(OC)c(OC)c4)n3)C2)c1 (centres unmarked) [GSK1379767],10%
9,Cc1cccc(-c2nc(Nc3ccncc3)c3sccc3n2)n1 [GW869641],0%
10,CC(=O)c1c(-c2ccncc2)[nH]c(-c2ccncc2)c1C [GW493036],3%
11,Cc1nnc(-c2ccc3occ(-c4ccc(S(C)=O)cc4)c3n2)o1 (centres unmarked),10%
12,Cc1ccc2c(-c3ccnc(Nc4ccc(C(F)(F)F)cc4)n3)cnn2n1 [GW819776],0%
13,Cn1ccc2ncnc(Oc3ccc(NC(=O)Nc4cncc(C(F)(F)F)c4)c(Cl)c3)c21,0%
14,Cl.Nc1n[nH]c2cc(-c3ccccn3)ccc12 [GSK2189892],0%
15,C[C@@H](Oc1cc(-n2cnc3cc(-c4cnn(C)c4)ccc32)sc1C(N)=O)c1ccccc1Cl [GSK580432],98.7%
16,CN1CCN(CCCNc2nccc(-c3c(-c4ccc(F)cc4)nn4cc(C(N)=O)ccc34)n2)CC1 [GW622475],19%
17,O=C(Nc1n[nH]c2cc(-c3ccco3)ccc12)C1CC1 [SB-737447],0%
18,NC(=O)Nc1sc(-c2ccc(F)cc2)cc1C(N)=O [GW789449],0%
